IMPase cell inh – membrane-permeable compound that blocks inositol monophosphatase | P97697 | CHO-M1 cells, IP1 accumulation, HTRF TR-FRET ratio | inhibition (IP1 accumulation), % at 46.1 µM | 120,000 tested, under 10 active; active = well fitted curve in the direction sought with a large enough effect in the signal ratio, not every such curve was filed as active; inconclusive = small, poorly fitted or top-dose-only effect, or a change in a side signal; inactive = no such curve, though single readings can be large or run the other way; the % refers to the signal ratio;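 note: cells stimulated with carbachol in lithium chloride buffer; plate controls were DMSO basal wells for no effect and reference inhibitor wells for full effect; higher means more IMPase inhibition seen as more IP1 and lower FRET ratio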
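CHO-M1 cells (CHO stably expressing M1 receptor), compound up to 46 uM final, stimulated with carbachol (50 uM as added) in buffer with 50mM LiCl, pH 7.4, 30 min at 37C. Cytosolic IP1 read by TR-FRET; AC50 from Hill fits.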
ALDH1A1 block – inhibitors of human aldehyde dehydrogenase 1A1; Potency, µM (titrated, usually from 75.3 µM), for the others: top-dose activity, negative = inhibition, usual class: inhibitors; 220,000 compounds, 7.3% hits; Purified ALDH1A1, NADH fluorescence, propionaldehyde substrate; active = well fitted inhibition curve with a large enough effect, not every such curve was filed as active; inconclusive = small, poorly fitted or top-dose-only effect, or another doubt; inactive = no such curve, though single readings can be large or run the other way;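 note: potency is the fitted concentration of half-maximal effect; plate controls were no enzyme wells and a reference inhibitor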
IMPase Li cell – cell-permeable IMPase inhibitors with lithium potentiation. Potency, µM (top dose mostly 59.4 µM), without a hit: top-dose activity, negative = IMPase inhibition, hits mostly inhibitors. AID 1457. CHO-M1 cells, IP1 TR-FRET (IP-One), carbachol + lithium. 210,000 compounds, 0.35% hits;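 note: IP1 builds up when IMPase is blocked and the TR-FRET signal falls; potency is the fitted concentration of half-maximal effect; plate controls were basal vehicle for no effect and high inhibitor control for full effect; nearly all actives have a fitted effect of over 50% in size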
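Test compounds were applied to CHO-M1 cells previously cultured for 16–30 h at 2000 per well. A small lithium amount accompanied them; after 30 min at 37C, IP1 was quantified by TR-FRET.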
NPSR antagonist – blocks cAMP signaling of the human neuropeptide S receptor; Potency, µM (series often up to 38.3 µM), for inactives: top-dose activity change, negative = inhibition, hits mostly inhibitors; CHO-NPSR cells, cAMP TR-FRET, antagonist mode; Q6W5P4; 220,000 compounds, 1% hits; note: potency is the fitted concentration of half-maximal effect; nearly all actives have a fitted effect of over 50% in size
Target sequence (Q6W5P4 whole entry, looked up): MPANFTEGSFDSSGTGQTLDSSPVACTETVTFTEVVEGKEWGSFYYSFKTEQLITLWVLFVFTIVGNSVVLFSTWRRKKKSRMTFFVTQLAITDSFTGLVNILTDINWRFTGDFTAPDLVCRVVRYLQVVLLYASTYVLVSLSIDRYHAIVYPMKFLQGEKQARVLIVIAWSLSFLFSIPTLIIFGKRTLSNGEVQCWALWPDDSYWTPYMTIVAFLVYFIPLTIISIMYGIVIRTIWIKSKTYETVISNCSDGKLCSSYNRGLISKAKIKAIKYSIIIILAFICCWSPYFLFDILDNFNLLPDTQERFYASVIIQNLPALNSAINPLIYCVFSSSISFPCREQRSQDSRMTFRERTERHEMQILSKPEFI
HPGD inh – inhibitors of human 15-hydroxyprostaglandin dehydrogenase (HPGD). P15428. purified HPGD, NADH fluorescence kinetic, PGE2 substrate. Potency, µM, for inactives: at the highest dose activity change, negative = inhibition, actives largely listed as inhibitors. 150,000 compounds, 4.3% hits. AID 894; active = well fitted inhibition curve with a large enough effect, not every such curve was filed as active; inconclusive = small, poorly fitted or top-dose-only effect, or another doubt; inactive = no such curve, though single readings can be large or run the other way; note: potency is the fitted concentration of half-maximal effect
Target sequence (P15428 whole entry, looked up): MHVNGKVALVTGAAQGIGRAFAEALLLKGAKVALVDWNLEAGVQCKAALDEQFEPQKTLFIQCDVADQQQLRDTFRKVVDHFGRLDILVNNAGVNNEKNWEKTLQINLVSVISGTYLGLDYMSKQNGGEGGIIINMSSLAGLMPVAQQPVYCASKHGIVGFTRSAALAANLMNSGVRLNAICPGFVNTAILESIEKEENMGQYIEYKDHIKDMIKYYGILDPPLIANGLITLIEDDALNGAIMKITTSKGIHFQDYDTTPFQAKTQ
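NADH formation kinetics: reaction with 30 uM PGE2 and 1 mM NAD+ (final), 20 nM enzyme, Tris-HCl pH 8 with Tween 20, after 15 min compound preincubation at room temperature. Fluorescence change, last versus first of five reads.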
12-hLO inh – 12-hLO (ALOX12) enzyme inhibition. 150,000 compounds, 0.12% hits. P18054. AID 1452. Potency, µM (series often up to 57.1 µM), for the others: at the highest dose activity change, negative = inhibition, hits mostly inhibitors. purified 12-hLO, xylenol orange hydroperoxide absorbance; note: potency is the fitted concentration of half-maximal effect; nearly all actives have a fitted effect of over 55% in size
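150 nM 12hLO, 25 mM Hepes pH 7.0 + 0.01% Triton X-100; cpd preinc 15 min RT; 40 uM arachidonic acid, 30 min RT; Fe-XO 30 min; A573/A405 ratio as read-out.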
Active calls of the source: *; ! = a repeat was not active; [ ] = another dose, or the depositor's remark. Shown are actives, neighbours in structure and some others; about 8.9% of the full set was active somewhere. Unless noted, calls come from the whole dose curve; as a rule, active = well fitted curve in the direction sought with a large enough effect; inconclusive = small, poorly fitted or top-dose-only effect, or another doubt; inactive = no such curve, though single readings can be large; an effect the other way counts as inactive or inconclusive. Unless noted, % is set by controls: 0 for no effect and ±100 for the full control effect.

O=c1[nH]c2ccccc2c(=O)n1-c1ccc(Cl)c(Cl)c1 was read as IMPase cell inh -4.8.
CCCCCCC(C)(C)c1ccc([C@@H]2C[C@H](O)CC[C@@H]2CCCO)c(O)c1 was read as IMPase cell inh -2.7, ALDH1A1 block inconclusive, IMPase Li cell 16.1%, HPGD inh -17.1% and 12-hLO inh -16.4%.
For CN(C)c1ccc(/C=C2/C(=O)NC(=O)N(Cc3ccco3)C2=O)cc1 the results were ALDH1A1 block 1µM*, IMPase Li cell 6.9%, NPSR antagonist -5.9%, HPGD inh 10µM* and 12-hLO inh -8.3%.
COc1cc(C(C#N)N2CCOCC2)ccc1O (stereo unspecified) was read as IMPase cell inh 8.7, ALDH1A1 block 14.1µM*, NPSR antagonist -10.1%[46.1 µM] and 12-hLO inh -6.3%.
CC(=O)c1ccc(OC(NC(=O)c2ccco2)C(Cl)(Cl)Cl)cc1 (stereo unspecified) was read as IMPase cell inh 3.5, ALDH1A1 block inconclusive, IMPase Li cell 4.9%[38.3 µM], NPSR antagonist 2.7%[46.1 µM], HPGD inh 25.1µM* and 12-hLO inh 0.4%.
For CCCCC(CC)COC(=O)c1ccccc1C(=O)OCC(CC)CCCC (stereo unspecified) the results were ALDH1A1 block 22.4µM*, IMPase Li cell 12.4%, HPGD inh -7.0% and 12-hLO inh 2.9%.
`CCC(C)N1CCN(C(=O)Cc2ccccc2)CC1` (stereo unspecified) gave IMPase cell inh 3.8, ALDH1A1 block -7.5%, IMPase Li cell 36.7%[38.3 µM], NPSR antagonist 4.2%[46.1 µM], HPGD inh 3.5% and 12-hLO inh 7.7%.
`S=C(c1ccc(Cl)cc1)N1CCOCC1` gave IMPase cell inh 2.1, ALDH1A1 block inconclusive, IMPase Li cell -4.7%[38.3 µM], NPSR antagonist -9.4%[46.1 µM], HPGD inh 22.4µM* and 12-hLO inh -2.4%.
`Nc1nonc1C(=O)N/N=C/c1ccc([N+](=O)[O-])o1` gave ALDH1A1 block 12.6µM*, IMPase Li cell 4.9% and NPSR antagonist -13.8%.
Screening Oc1ccccc1/C=N/NP(=S)(c1ccccc1)c1ccccc1 returned ALDH1A1 block inconclusive, IMPase Li cell 10.3% and NPSR antagonist inconclusive.
For N#CC(C#N)=Cc1cccnc1 the results were ALDH1A1 block 3.16µM*, IMPase Li cell 4.1% and NPSR antagonist -36.6%.
For COc1ccc(OC)c(N2C(=O)NC(=O)C3(Cc4cc(C)ccc4N(C)C3)C2=O)c1 (stereo unspecified) the results were IMPase cell inh -10.6, ALDH1A1 block inconclusive, IMPase Li cell 1.5%[38.3 µM], NPSR antagonist -20.3%[46.1 µM], HPGD inh -11.0% and 12-hLO inh -10.4%.
Screening CCOP(=O)(OCC)C(NC(=O)c1ccccc1)=C(Cl)Cl returned IMPase cell inh 11.6, ALDH1A1 block 0.4%, IMPase Li cell -1.1%, NPSR antagonist -5.1%[46.1 µM], HPGD inh 1.9% and 12-hLO inh -1.1%.
COc1cc(CN2C(=O)NC(=O)C3(Cc4cc(C)ccc4N(C)C3)C2=O)cc(OC)c1 (stereo unspecified) was read as IMPase cell inh 4.5, ALDH1A1 block inconclusive, IMPase Li cell 14.3%[38.3 µM], NPSR antagonist -22.4%[46.1 µM], HPGD inh -18.3% and 12-hLO inh -6.9%.
Screening N[C@@H](Cc1cc(I)c(O)c(I)c1)C(=O)O returned ALDH1A1 block 11.2µM*!, IMPase Li cell -6.9%, NPSR antagonist -5.6%, HPGD inh -8.0% and 12-hLO inh -1.4%.
For COc1cccc(C(=O)N2CCN(Cc3ccccn3)CC2)c1OC the results were IMPase cell inh 6.9, ALDH1A1 block 7.08µM*, IMPase Li cell -0.2%[38.3 µM], NPSR antagonist -3.3%[46.1 µM], HPGD inh -10.4% and 12-hLO inh -11.9%.
For CN(C(=O)Cc1ccc(Cl)c(Cl)c1)[C@H](CN1CCCC1)c1ccccc1 the results were IMPase cell inh 2.3, ALDH1A1 block -1.4%, IMPase Li cell -3.2%, HPGD inh -7.2% and 12-hLO inh -2.6%.
Screening CN1CCCC2(CCN(C(=O)c3csnn3)CC2)C1 returned ALDH1A1 block inconclusive, IMPase Li cell 25.4%, HPGD inh -6.5% and 12-hLO inh -3.5%.
`C1=CC2C3C=CC(C3)C2C1` (stereo unspecified) gave ALDH1A1 block 22.4µM*, IMPase Li cell -4.2%, HPGD inh -9.5% and 12-hLO inh -11.1%.
Screening CCOC(=O)c1sc(/N=C/c2c(O)n(-c3ccccc3)c(=O)[nH]c2=O)c(C#N)c1C returned IMPase cell inh -6.5, ALDH1A1 block 11.2µM*, IMPase Li cell -4.6%[38.3 µM], NPSR antagonist 14.4%[46.1 µM], HPGD inh 25.1µM* and 12-hLO inh -1.4%.
For O=C(N[C@H]1CP(=O)(Oc2ccccc2)O[C@H](COCc2ccccc2)[C@H]1O)C(Cl)(Cl)Cl (stereo partly specified) the results were NPSR antagonist -5.6%.
`NC(=S)c1cn(C2OC(CO)C(O)C2O)c2ncnc(N)c12` (stereo unspecified) gave ALDH1A1 block 7.94µM* and NPSR antagonist -8.2%.
CCCOC(=O)Nc1ccc([As](=O)(O)O)cc1NC(=O)OCCC was read as NPSR antagonist 6.2%.
O=C1NC(=O)C(=Cc2ccc(N3CCN(C(=O)c4ccccc4)CC3)c([N+](=O)[O-])c2)C(=O)N1 was read as ALDH1A1 block 11.2µM*, IMPase Li cell -3.8% and NPSR antagonist 8.3%.

Source: PubChem BioAssay
